Source: the supplement of paper PMC10338343
± gives the standard deviation. In all, about 3,700 sequences were measured (“pre-steady-state target cleavage rate”: median about 0.02, highest 2% from about 0.23 on). For the sample, the highest values were picked, then their nearest neighbours and some sequences at random.

The sequences below were run on MILI (PIWIL2) piRISC loaded with Kctd7 piRNA (26 nt) (assay: pre-steady-state target cleavage rate (min^-1); MIWI and MILI are mouse PIWI proteins and EfPiwi is from a freshwater sponge; tags in brackets are library labels; higher = faster piRNA-guided slicing of the target). Details: guide: Kctd7 piRNA 5'p-UGUUAAUCUCUCAGAGAAGGUGACAG; auxiliary factor: 500 nM mouse GTSF1.
Protocol: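 Cleave-'n-Seq: a library of target RNAs (target site embedded in constant flanks, ACAGCATTCCGCGTTAGTGATATCCG... 5' flank; DNA-blocked outside the site) at 0.1 nM was incubated with 1 nM active mouse MILI or MIWI piRISC (synthetic 5'-monophosphorylated piRNA guide) with or without 500 nM mouse GTSF1 at 33 °C for 1 min to 16 h. Uncleaved targets were sequenced and normalised to non-target controls, and the pooled three trials were fitted to a burst-and-steady-state model to give the pre-steady-state cleavage rate (min^-1; k3 is constrained to at most 1e-4). Sequence is the target site only; target names encode pairing extent (gX:gY) and contiguous / 1-mismatch / 2-mismatch / bulge geometry. Fits with R² ≤ 0 are excluded.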

Sequence	pre-steady-state target cleavage rate
UAGUGACACACCUUCUCUGAGAGAUUAUGA	0.0394 ± 0.012
UAGUGAGUCACCUUCACAGAGAGAUUAACA	0.0664 ± 0.0081
UAGUGUGUCACCUUCUCUGAGAGAUUUAACA	0.391 ± 0.052
UAGUGACAGUCCUUCUCUGAGAGAUUACCA	0.00831 ± 0.0032
UAGUGAGUCACCUUCUCUGAGAGAGUAACA	0.239 ± 0.063
UAGUGAGUCACCUUCUCUGAGAGACUUAACA	0.137 ± 0.032
UAGUGUGUCACCUUCUCUGAGAGAUUAACA [g2:g25:cont:t1A]	0.216 ± 0.015
UAGUGACUCACCUUCUCUGAGAGCUUAACA	0.156 ± 0.022
UAGUGAGUCACCUUCUCUGAGAGAUGUAACA	0.312 ± 0.047
UAGUGUGUCACCUUCUCUGAGAGAUUGAACA	0.0931 ± 0.017
UAGUGUGAUCACCUUCUCUGAGAGAUUAACA	0.24 ± 0.018
UAGUGACAGUGCUUCUCUGAGAGAUUAUCA	0.00765 ± 0.0025
UAGUGACACACCUUCUCUCAGACAUUAACA	0.0383 ± 0.011
UAGUGUGAGACCUUCUCUGAGAGAUUAACA	0.101 ± 0.0091
UAGUGACACACCUUCUCUGAGACAUUAACA	0.0514 ± 0.0091
UAGUGUGUCUCCUUCUCUGAGACAUUAACA	0.00482 ± 0.0038
UAGUGACUCACCUUCAGUGAGAGAUUAACA	0.0471 ± 0.0078
UAGUGACAGACGUUCUCUCAGAGAUUAACA	0.0137 ± 0.0054
UAGUGUGUGCACCUUCUCUGAGAGAUUAACA	0.195 ± 0.021
UAGUGACAGACCUCUCUCUGAGAGAUUAACA	0.0375 ± 0.0076
UAGUCAGUCACCUUCUCUGAGAGAUUAACA	0.249 ± 0.016
UAGUGACAGUCAUUCUCUGAGAGAUUAACA	0.00865 ± 0.0029
UAGUGACACACCUUCUCUGAGAGAUUACA	0.0753 ± 0.023
UAGUGUGACACCUUCUGUGAGAGAUUAACA	0.123 ± 0.015

Sequence	pre-steady-state target cleavage rate
UAGUAUGUCACCUUCUCUGAGAGAUUAACA	0.211 ± 0.019
UAGUCUGUCACCUUCUCCGAGAGAUUAACA	0.21 ± 0.038
UAGUGACAGACCUACUCUGAGAGAUUUACA	0.0238 ± 0.0093
UAGUGAGUCACCUUCUGUGUGAGAUUAACA	0.0434 ± 0.0067
UAGUGACACACCUUCUCUGAGAGAUUUAACA	0.243 ± 0.023
UAGUGACAGACCUUGUCUGAGAGAUUAACA	0.0481 ± 0.0096
UAGUGAGUCACCUUCUCUGAAGAGAUUAACA	0.0119 ± 0.0044
UAGUCUGUCACCUUCUGCUGAGAGAUUAACA	0.0816 ± 0.013
UAGUCUGUCUCCUUCUCUGAGAGAUUAUGA	0.0111 ± 0.0041
UAGUGAGUCACCUUCUCUGAGAGAUUAAGA	0.219 ± 0.035
UAGUCUGUCACCUUCAGAGAGAGAUUAACA	0.0227 ± 0.0099
UAGUCUGUCAGCUUCACUGAGAGAUUAACA	0.0681 ± 0.0072
UAGUGUGUCACCUGCUCUGAGAGAUUAACA	0.157 ± 0.012
UAGUGUGUCAGGUUCUCUGAGAGAUUAUGA	0.00789 ± 0.0035
UAGUGACACACCUUCUCUCAGAGAUUAUGA	0.00858 ± 0.0045
UAGUGAGUCACCUUGUCUGAGAGAUUUUGA	0.0161 ± 0.0098
UAGUGAGUCACCUGCUCUGAGAGAUUAACA	0.169 ± 0.018
UAGUGAGUCACCUUCUCUGAGAGAAUUACA	0.105 ± 0.048
UAGUGAGUCACGUUCUCUGUGAGAUUAACA	0.0376 ± 0.0033
UAGUGUCUCACCUUCUCUGAGAGUUUAACA	0.286 ± 0.038
UAGUGUGUCACCUACUCUGAGAGAUUUACA	0.25 ± 0.052
UAGUCUGUCACCUUCUCUGAGAGUUUAACA	0.238 ± 0.04
UAGUGAGUCACCUUCUCAGAGAGAUUUACA	0.0954 ± 0.024
UAGUGUGUCAGCUUCUCUGUGAGAUUAACA	0.0415 ± 0.0032

Sequence	pre-steady-state target cleavage rate
UAGUGAGUCACCUUCUCUGAGAGUAUAACA	0.144 ± 0.057
UAGUGUGUCACCUUCUCUGAGAGAUUAAUA	0.236 ± 0.037
UAGUGUGCUCACCUUCUCUGAGAGAUUAACA	0.205 ± 0.013
UAGUGACACACGAUCUCUGAGAGAUUAACA	0.0352 ± 0.0045
UAGUCUGUCUCCUACUCUGAGAGAUUAACA	0.157 ± 0.0082
UAGUGUGUCACCUACUCUGAGAGAUUAAGA	0.1 ± 0.023
UAGUGACUCAGCUUGUCUGAGAGAUUAACA	0.112 ± 0.0088
UAGUGAGUCACCUUCUCUGAGAGAUCAACA	0.0788 ± 0.025
UAGUGAGUCACCUUCUCUGAGAGAUUAACCA	0.219 ± 0.017
UAGUGAGUGACCUUGUCUGAGAGAUUAACA	0.0726 ± 0.014
UAGUCUGUCACCUUCUCAGAGAGAAUAACA	0.0517 ± 0.017
UAGUGAGUCAGCUACUCUGAGAGAUUAACA	0.135 ± 0.01
UAGUGAGUCACCUUCUCUGAGAGAUUAACU [g2:g24:cont:t1U]	0.288 ± 0.038
UAGUGACUCACCUUCUGUGACAGAUUAACA	0.0678 ± 0.011
UAGUGACACACCUUCUCUGAUGAGAUUAACA	0.00949 ± 0.0043
UAGUGUGUCACCUUCUCUGAGAGAGUAACA	0.287 ± 0.056
UAGUCGUGUCACCUUCUCUGAGAGAUUAACA	0.199 ± 0.01
UAGUGAGUCACCUUCUCUGAGAGCUUAACA	0.155 ± 0.026
UAGUGUGUCACCUUCUCUGAGAGAUUACA	0.122 ± 0.036
UAGUGAGUCACCUUCUUCUGAGAGAUUAACA	0.0918 ± 0.028
UAGUGAGUCACCUUCUCAGAGAGAUUAACA	0.173 ± 0.022
UAGUGUGUCACCUUCUCUGAGAGAUUCAACA	0.219 ± 0.038
UAGUCUGUCACCUUCUCUGAGAGAUGUAACA	0.211 ± 0.03
